Screens: PubChem, National Center for Advancing Translational Sciences (NCATS)
TDP1 cell noCPT – qHTS for Inhibitors of human tyrosyl-DNA phosphodiesterase 1 (TDP1): qHTS in cells in absence of CPT | DT40 Tdp1-/- hTDP1 cells, no CPT, ATP luminescence, 48 h | Potency, µM (highest dose often 46.2 µM), for the others: top-dose activity change, negative = growth inhibition, most hits filed as inhibitors | 15% of 420,000 active | AID 686978, 2013; further: potency means the concentration at half of the fitted maximal effect; on the % scale 0 is the no-effect control and ±100 the full control effect; nearly all actives have a fitted effect of over 55% in size
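Luminescent ATP content (CellTiter-Glo) served as the growth readout. Knockout chicken DT40 cells expressing human TDP1 were exposed to compounds without camptothecin for a minimum 48 hr at 37 °C.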
HepG2 tox – qHTS for Inhibitors of TGF-b: Cytotox Counterscreen; AID 588856, 2011; Potency, µM (series often up to 46.1 µM), for inactives: at the highest dose activity change, negative = cytotoxicity, usual class: cytotoxic; 0.76% of 410,000 active; HepG2 CAGA-GFP viability, ATP luminescence, 18 h; further: potency means the concentration at half of the fitted maximal effect
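HepG2 CAGA-GFP cells (1000/well, DMEM with 1% FBS) received compound, then TGF-beta at 500 pg/mL final, and were incubated 18 hours at 37 degrees C. Viability was read by CellTiter-Glo luminescence. Media-only wells were set as complete cell-killing and DMSO as no toxicity.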
TGFb SMAD3 inh – qHTS for Inhibitors of TGF-b; Potency, µM (titrated, usually from 46.1 µM), for the others: at the highest dose activity, negative = inhibition, most hits filed as inhibitors; 1.2% of 410,000 active; HepG2 CAGA-GFP TGF-b/SMAD3 reporter, GFP fluorescence, 18 h; TGF-beta stimulated, 500 pg/mL final; AID 588855, 2011; further: potency means the concentration at half of the fitted maximal effect; on the % scale 0 is the no-effect control and ±100 the full control effect; nearly all actives have a fitted effect of over 65% in size
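GFP signal (ex488/em500-530) from TGF-beta-stimulated HEPG2 CAGA-GFP cells, 500 pg/mL final, 18 h at 37 degrees C in DMEM plus 1% FBS, normalized to unstimulated and DMSO-stimulated controls.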
IL1B secr inh – qHTS for Inhibitors of Inflammasome Signaling: IL-1-beta AlphaLISA Primary Screen; THP-1 LPS/ATP IL-1B secretion, AlphaLISA, 16 h; stronger effect = lower value; activity change, % at 57.5 µM; 4.7% of 360,000 active; AID 743279, 2014; in the data active means activity change below about -50%; inconclusive means mostly about -30% to -49%; further: on the % scale 0 is the no-effect control and ±100 the full control effect
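Secreted IL-1B measured by AlphaLISA bead assay after 16 h compound exposure of THP-1 cells; compounds (final up to 57.5 uM) added 1 h before LPS (250 ng/mL) and ATP (1.25 mM) stimulation; lower signal means less secretion.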
TDP1 inh – qHTS Assay for Inhibitors of Tyrosyl-DNA Phosphodiesterase (TDP1); Tyrosyl-DNA phosphodiesterase 1 (Homo sapiens), Q9NUW8; recombinant TDP1, AlphaScreen DNA substrate cleavage; Potency, µM (top dose mostly 130 µM), for the others: at the top dose activity change, negative = inhibition, hits mostly inhibitors; 0.28% of 350,000 active; AID 485290, 2010; further: potency means the concentration at half of the fitted maximal effect; on the % scale 0 is the no-effect control and ±100 the full control effect; nearly all actives have a fitted effect of over 40% in size
Target sequence (Q9NUW8 whole entry, looked up): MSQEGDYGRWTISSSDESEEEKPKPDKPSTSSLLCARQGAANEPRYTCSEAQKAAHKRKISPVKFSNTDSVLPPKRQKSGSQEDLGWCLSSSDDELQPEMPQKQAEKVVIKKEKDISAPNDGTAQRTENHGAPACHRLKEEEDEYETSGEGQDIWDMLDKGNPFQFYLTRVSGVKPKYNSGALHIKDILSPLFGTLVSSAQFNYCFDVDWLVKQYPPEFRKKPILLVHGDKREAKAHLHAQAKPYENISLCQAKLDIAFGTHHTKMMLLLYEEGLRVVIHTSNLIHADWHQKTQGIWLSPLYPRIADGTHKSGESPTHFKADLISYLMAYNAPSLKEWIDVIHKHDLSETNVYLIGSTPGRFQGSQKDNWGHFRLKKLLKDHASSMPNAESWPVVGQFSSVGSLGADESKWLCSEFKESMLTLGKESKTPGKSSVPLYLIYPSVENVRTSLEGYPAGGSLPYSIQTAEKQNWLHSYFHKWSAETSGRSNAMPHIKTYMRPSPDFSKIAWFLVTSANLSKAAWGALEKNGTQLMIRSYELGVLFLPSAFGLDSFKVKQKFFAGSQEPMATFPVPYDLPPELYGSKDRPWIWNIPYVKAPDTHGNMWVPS
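AlphaScreen read-out: signal falls as enzyme removes the 3' tyrosine-FITC from a 5'-biotinylated DNA oligo (15 nM, 5 min, RT). Enzyme was E. coli-made recombinant Tdp1 at 1 nM, exposed to compound for 15 min beforehand; beads 10 ug/ml, 10 min.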
TDP1 cell CPT – qHTS for Inhibitors of human tyrosyl-DNA phosphodiesterase 1 (TDP1): qHTS in cells in presence of CPT. chicken DT40 Tdp1-/-;hTDP1 cells + 20 nM CPT, ATP luminescence, 48 h. AID 686979, 2013. 12% of 420,000 active. Potency, µM (highest dose often 46.2 µM), for inactives: at the top dose activity change, negative = growth inhibition, most hits filed as inhibitors; further: potency means the concentration at half of the fitted maximal effect; on the % scale 0 is the no-effect control and ±100 the full control effect; nearly all actives have a fitted effect of over 55% in size
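Chicken DT40 Tdp1-/- cells stably complemented with human TDP1 were seeded at 400 cells/well in medium containing 20 nM camptothecin, exposed to pin-transferred compounds, and grown at 37 °C for at least 48 hr. Viability was read as ATP luminescence.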
* = called active by the depositor; [ ] = remark or other dose. Only some compounds are listed: those with a hit (about 19% of all), similar ones and a draw of the others. Unless noted, the call rests on the fitted dose curve; in most records, active means well fitted curve in the direction sought with a large enough effect; inconclusive means small, poorly fitted or top-dose-only effect, or another doubt; inactive means no such curve, though single readings can be large; an effect the other way counts as inactive or inconclusive.

O=C(Nc1ccccc1Oc1cccnc1)C1CCCN(Cc2ccccc2O)C1 (centres undefined) was read as TDP1 cell noCPT 15µM*, HepG2 tox -7%, TGFb SMAD3 inh -3%, IL1B secr inh -19, TDP1 inh 4% and TDP1 cell CPT inconclusive.
Screening Cc1ccc(C2C(=O)N(C3CCCCCC3)CC(=O)N2CCC2=CCCCC2)cc1 (centres undefined) returned TDP1 cell noCPT 21µM*, HepG2 tox -1%, TGFb SMAD3 inh -2%, TDP1 inh 5% and TDP1 cell CPT inconclusive.
For COc1ccc(S(=O)(=O)NCc2ccc3c(c2)CCN3C(C)=O)cc1OC the results were TDP1 cell noCPT inconclusive, HepG2 tox -23%, TGFb SMAD3 inh -18%, TDP1 inh -3% and TDP1 cell CPT -29%.
`N#C/C(=C\C1=C(N2CCOCC2)C(=C\c2ccc(Cl)cc2)/CC1)C(=O)Nc1ccccc1F` gave TDP1 cell noCPT 12µM*, HepG2 tox 1%, TGFb SMAD3 inh -28%, IL1B secr inh 16, TDP1 inh 8% and TDP1 cell CPT 16µM*.
CC1CN(S(=O)(=O)c2cccc(-c3csc(-c4ccccc4)n3)c2)CC(C)O1 (centres undefined) was read as TDP1 cell noCPT 26µM*, HepG2 tox -3%, TGFb SMAD3 inh -29%, IL1B secr inh -6 and TDP1 cell CPT inconclusive.
Cc1cccc(NC(=O)CSc2nc(-c3cccs3)cc(C(F)(F)F)c2C#N)c1C was read as TDP1 cell noCPT -13%, HepG2 tox -21%, TGFb SMAD3 inh -5%, TDP1 inh 0%[12.3 µM] and TDP1 cell CPT -13%.
For COc1cc(OC)cc(-c2nc3n(n2)C(c2ccccc2F)C(C(=O)Nc2cccnc2)=C(C)N3)c1 (centres undefined) the results were TDP1 cell noCPT inconclusive, HepG2 tox 4%, TGFb SMAD3 inh 11% and TDP1 cell CPT inconclusive.
For CCCCNC(=O)C1CCN(S(=O)(=O)c2cc(Br)cc3c2N(C(=O)CC)CC3)CC1 the results were TDP1 cell noCPT -23%, HepG2 tox -17%, TGFb SMAD3 inh -24%, TDP1 inh 4% and TDP1 cell CPT -3%.
Screening COc1ccc2c(c1)CCC2=O returned TDP1 cell noCPT 3%, HepG2 tox -15%, TGFb SMAD3 inh 1% and TDP1 cell CPT 12%.
For COc1ccc(-c2c(C)nn3c(N4CCOCC4)cc(C)nc23)cc1OC the results were TDP1 cell noCPT 1%, HepG2 tox -1%, TGFb SMAD3 inh 0%, IL1B secr inh -13 and TDP1 cell CPT 2%.
`Cc1nc(C(=O)NNC(=O)c2ccc(Cl)cc2)cs1` gave TDP1 cell noCPT 12µM*, HepG2 tox 6%, TGFb SMAD3 inh 10%, IL1B secr inh 66 and TDP1 cell CPT 16µM*.
For COC(=O)C1=C(C)OC(N)=C(C#N)C1c1cccnc1 (centres undefined) the results were TDP1 cell noCPT inconclusive, HepG2 tox 3%, TGFb SMAD3 inh -2%, IL1B secr inh 5, TDP1 inh 2% and TDP1 cell CPT 21µM*.
O=c1[nH]n(-c2ccccc2)c(=O)cc1Cl was read as TDP1 cell noCPT -8%, HepG2 tox -4%, TGFb SMAD3 inh -9%, IL1B secr inh -3 and TDP1 cell CPT 1%.
